Laboratory results reported in PubChem BioAssay (NCATS).
Inconclusive results are not listed. Activity calls are given as the source filed them. Calls follow the shape of the dose curve; as a rule, active = well fitted curve in the direction sought with a large enough effect; inconclusive = small, poorly fitted or top-dose-only effect, or another doubt; inactive = no such curve, though single readings can be large; an effect the other way counts as inactive or inconclusive.

Columns and labels:
CRL-7250 = normal cell line; assay: Cytotoxic Profiling of Annotated Libraries Using Quantitative High-Throughput Screening (AID 1296008); conditions: Five cell lines viability, CellTiter-Glo ATP luminescence, 48-72 h; max response: hits give low values; also: nearly all actives have a fitted effect of over 60% in size
How it was run: (§1)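 Cells exposed to compounds for 48 or 72 hr at 37 degrees Celsius. Viability read as ATP-coupled luminescence with CellTiter-Glo after 10 min at room temperature.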

HEK293 = assay: as above; conditions: Five cell lines viability, CellTiter-Glo ATP luminescence, 48-72 h; max response: hits give low values
How it was run: as §1

HaCat = assay: as above; conditions: Five cell lines viability, CellTiter-Glo ATP luminescence, 48-72 h; max response: hits give low values
How it was run: as §1

KB-3-1 = assay: as above; conditions: Five cell lines viability, CellTiter-Glo ATP luminescence, 48-72 h; max response: hits give low values
How it was run: as §1

NIH3T3 [1] = assay: as above; conditions: Five cell lines viability, CellTiter-Glo ATP luminescence, 48-72 h; max response: hits give low values
How it was run: as §1

HEK293T = assay: qHTS assay to identify novel small-molecules to repurpose for Merkel cell carcinoma treatment (AID 1296009); conditions: MCC and control cell lines, CellTiter-Glo viability, 72 h; series mostly up to 44.8 µM; also: nearly all actives have a fitted effect of over 60% in size
How it was run: (§2)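 Cells were incubated with compound for 72 hr at 37 degree celsius before CellTiter-Glo addition. Luminescence was normalized with no-cell wells as full cytotoxicity and DMSO as baseline.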

C33A = assay: Primary qHTS to identify gynecologic anti-cancer compounds using libraries of approved drugs and bioactive compounds (AID 1345084); conditions: Gynecologic cancer cell panel viability, ATPlite luminescence, 48 h; series mostly up to 57.5 µM; also: nearly all actives have a fitted effect of over 55% in size
How it was run: (§3)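 Cells, 1,000 per well, plated 16 h, then exposed 48 h at 37 C to compounds. Viability by ATPlite luminescence after 15 min at room temperature.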

CAOV3 = assay: as above; conditions: Gynecologic cancer cell panel viability, ATPlite luminescence, 48 h; series mostly up to 57.5 µM
How it was run: as §3

CASKI = assay: as above; conditions: Gynecologic cancer cell panel viability, ATPlite luminescence, 48 h; series mostly up to 57.5 µM
How it was run: as §3

Es-2 = assay: as above; conditions: Gynecologic cancer cell panel viability, ATPlite luminescence, 48 h; series mostly up to 57.5 µM
How it was run: as §3

HeLa = assay: as above; conditions: Gynecologic cancer cell panel viability, ATPlite luminescence, 48 h; series mostly up to 57.5 µM
How it was run: as §3

MCC-13 = assay: qHTS assay to identify novel small-molecules to repurpose for Merkel cell carcinoma treatment (AID 1296009); conditions: MCC and control cell lines, CellTiter-Glo viability, 72 h; series mostly up to 46 µM; also: nearly all actives have a fitted effect of over 60% in size
How it was run: as §2

MCC-26 = assay: as above; conditions: MCC and control cell lines, CellTiter-Glo viability, 72 h; series mostly up to 46 µM
How it was run: as §2

MKL-1 = assay: as above; conditions: MCC and control cell lines, CellTiter-Glo viability, 72 h; series mostly up to 46 µM
How it was run: as §2

MKL-2 = assay: as above; conditions: MCC and control cell lines, CellTiter-Glo viability, 72 h; series mostly up to 46 µM
How it was run: as §2

NIH3T3 [2] = assay: as above; conditions: MCC and control cell lines, CellTiter-Glo viability, 72 h; at 44.8 µM (top of the series) unless noted
How it was run: as §2

UISO = assay: as above; conditions: MCC and control cell lines, CellTiter-Glo viability, 72 h; series mostly up to 46 µM
How it was run: as §2

WaGa = assay: as above; conditions: MCC and control cell lines, CellTiter-Glo viability, 72 h; series mostly up to 46 µM
How it was run: as §2
% is scaled to controls: 0 for no effect and ±100 for the full control effect.

CC(=O)c1c(O)cc2c(c1C)C(=O)CC(O)C2 (stereo not drawn)
inactive: max response (CRL-7250) 4.51% | outcome (HEK293) | max response (HaCat) 1.58% | max response (KB-3-1) 9.72% | max response (NIH3T3 [1]) 1.74% | Potency (HEK293T) | Potency (C33A) | Potency (CAOV3) | Potency (CASKI) | Potency (Es-2) | Potency (HeLa)

C=C1CC23CCC4[C@@](C)(CCC[C@@]4(C)C(=O)O)C2CCC1C3 (stereo partly drawn)
inactive: max response (CRL-7250) -2.77% | outcome (HEK293) | max response (HaCat) -11.3% | max response (KB-3-1) 2.07% | max response (NIH3T3 [1]) 3.55% | Potency (HEK293T) | Potency (C33A) | Potency (CAOV3) | Potency (CASKI) | Potency (Es-2) | Potency (HeLa)

CN1Cc2c(N)cccc2C(c2ccccc2)C1 (stereo not drawn)
inactive: max response (CRL-7250) -1.42% | max response (HEK293) 3.6% | max response (HaCat) -17.5% | max response (KB-3-1) -2.79% | outcome (NIH3T3 [1]) | outcome (MCC-13) | outcome (MCC-26) | outcome (MKL-1) | outcome (MKL-2) | outcome (NIH3T3 [2]) | outcome (UISO) | outcome (WaGa) | Potency (C33A) | Potency (CAOV3) | Potency (CASKI) | Potency (Es-2) | Potency (HeLa)

CC1(C)CCC(C)(C)c2cc3c(cc21)Sc1ccccc1N=C3c1ccc(C(=O)O)cc1
inactive: outcome (CRL-7250) | outcome (HEK293) | max response (HaCat) -6.28% | max response (KB-3-1) -15.5% | max response (NIH3T3 [1]) 3.93% | Potency (HEK293T) | Potency (C33A) | Potency (CAOV3) | Potency (CASKI) | Potency (Es-2) | Potency (HeLa)

CC(=O)NC(C(=O)OC1CCC(C)(C)C2CC=C3C(=O)OCC3(O)C12C)C(C)C (stereo not drawn)
inactive: max response (CRL-7250) 3.06% | outcome (HEK293) | max response (HaCat) -11.8% | outcome (KB-3-1) | max response (NIH3T3 [1]) -6.26% | Potency (HEK293T) | Potency (C33A) | Potency (CAOV3) | Potency (CASKI) | Potency (Es-2) | Potency (HeLa)

Cn1c(=O)c2nc(/C=C/c3cccc(Cl)c3)n(C)c2n(C)c1=O
inactive: outcome (CRL-7250) | outcome (HEK293) | max response (HaCat) -5.76% | outcome (KB-3-1) | max response (NIH3T3 [1]) -2.68% | Potency (HEK293T) | Potency (C33A) | Potency (CAOV3) | Potency (CASKI) | Potency (Es-2) | Potency (HeLa)

C=C1CCC2C(OC(=O)C2(O)COC(C)=O)C2C(=C)C(O)CC12 (stereo not drawn)
inactive: max response (CRL-7250) -7.9% | outcome (HEK293) | max response (HaCat) -8.75% | max response (KB-3-1) 8.26% | max response (NIH3T3 [1]) -5.53% | Potency (HEK293T) | Potency (C33A) | Potency (CAOV3) | Potency (CASKI) | Potency (Es-2) | Potency (HeLa)

CCC(C)(O)C(O)C(=O)OCc1ccc(O[C@@H]2O[C@H](CO)[C@@H](O)[C@H](O)[C@H]2O)cc1 (stereo partly drawn)
inactive: max response (CRL-7250) -2.71% | outcome (HEK293) | max response (HaCat) -0.484% | outcome (KB-3-1) | max response (NIH3T3 [1]) -0.787% | Potency (HEK293T) | Potency (C33A) | Potency (CAOV3) | Potency (CASKI) | Potency (Es-2) | Potency (HeLa)

N[C@@H](CC(=O)N1CCn2c(nnc2C(F)(F)F)C1)Cc1[nH]nc2c(F)c(F)ccc12
inactive: max response (CRL-7250) -0.191% | outcome (HEK293) | max response (HaCat) -2.51% | max response (KB-3-1) -3.58% | max response (NIH3T3 [1]) -1.97% | Potency (HEK293T) | Potency (C33A) | Potency (CAOV3) | Potency (CASKI) | Potency (Es-2) | Potency (HeLa)

CC(C)[C@@H](C)/C=C/[C@@H](C)[C@H]1CC[C@H]2C3=CC=C4C[C@@H](O)CC[C@]4(C)[C@H]3CC[C@]12C
inactive: max response (CRL-7250) -9.59% | outcome (HEK293) | max response (HaCat) -1.06% | outcome (KB-3-1) | max response (NIH3T3 [1]) -4.11% | Potency (HEK293T) | Potency (C33A) | Potency (CAOV3) | Potency (CASKI) | Potency (Es-2) | Potency (HeLa)

CC1(CO)CC[C@]2(C(=O)O[C@@H]3O[C@H](CO)[C@@H](O)[C@H](O)[C@H]3O)CC[C@]3(C)C(=CCC4[C@@]5(C)CC[C@H](O[C@@H]6O[C@H](C(=O)O)[C@@H](O)[C@H](O)[C@H]6O)C(C)(C)C5CC[C@]43C)C2C1 (stereo partly drawn)
inactive: max response (CRL-7250) -1.41% | outcome (HEK293) | max response (HaCat) 1.75% | outcome (KB-3-1) | outcome (NIH3T3 [1]) | outcome (HEK293T) inactive [at 9.27 µM] | activity change, negative = cytotoxicity (C33A) 12.6% [at 11.6 µM] | activity change, negative = cytotoxicity (CAOV3) 12.9% [at 11.6 µM] | activity change, negative = cytotoxicity (CASKI) -3.81% [at 11.6 µM] | activity change, negative = cytotoxicity (Es-2) 8.61% [at 11.6 µM] | activity change, negative = cytotoxicity (HeLa) 8.66% [at 11.6 µM]

CC(/C=C/C1(O)C2(C)COC1(C)CC(=O)C2)O[C@@H]1O[C@H](CO)[C@@H](O)[C@H](O)[C@H]1O (stereo partly drawn)
inactive: max response (CRL-7250) -2.92% | outcome (HEK293) | max response (HaCat) 3.45% | outcome (KB-3-1) | max response (NIH3T3 [1]) 3.43% | Potency (HEK293T) | Potency (C33A) | Potency (CAOV3) | Potency (CASKI) | Potency (Es-2) | Potency (HeLa)
